The structures appear in SMILES notation. Values without a mark were called inactive. Inconclusive results are not listed. The source made the active and inactive calls. Unless noted, calls come from the whole dose curve; as a rule, active = well fitted curve in the direction sought with a large enough effect in the repeat runs; inconclusive = weak or mixed curves; inactive = no such curve, though single readings can be large; an effect the other way counts as inactive or inconclusive.

Assay [1] has as its target Thyrotropin-releasing hormone receptor (Homo sapiens) (UniProt P34981). Kind of assay: qHTS assay to identify small molecule agonists of the thyrotropin-releasing hormone receptor (TRHR) signaling pathway (AID 1346891; calls by dose curve;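 note: HEK293 cells expressing TRHR with calcium dye readout; series mostly up to about 58 µM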). In outline: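 Agonist-mode calcium mobilisation screen: TRHR-transfected HEK293 cells cultured overnight (18 h), dye-loaded for 2 h at 37 °C, exposed to compounds, and monitored by fluorescence for 3 min.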

The nature of assay [2]: Caspase-3/7 induction in CHO-K1 cells by small molecules, qHTS cell viability counter screen (AID 1346979). Note: nearly all actives have a fitted effect of over 35% in size. Note: potency is the fitted concentration of half-maximal effect. An outline of the steps: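 In the same wells as the caspase read, viability of compound-treated wild-type CHO-K1 cells was assessed using CellTiter-Fluor, added after 16hr at 37C and measured by fluorescence following 1hr further incubation.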
The nature of assay [3]: Caspase-3/7 induction in HepG2 cells by small molecules, qHTS cell viability counter screen (AID 1346981). Note: nearly all actives have a fitted effect of over 30% in size. Note: potency is the fitted concentration of half-maximal effect. In outline:
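Wild-type HepG2 cells, 2,000/well, settled 5 hr at 37 C, 5% CO2 before compound addition. Viability read by CellTiter-Fluor fluorescence, reagent added after 16 hr compound exposure, then 1 hr at 37C, in the same wells as the caspase read.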
In general terms: Quantitative high-throughput screening tests each substance at several concentrations.

The target of assay [4] is Nuclear receptor subfamily 1 group I member 2 (Homo sapiens) (UniProt O75469). Kind of assay: Human pregnane X receptor (PXR) small molecule agonists, qHTS assay (AID 1346982). Note: nearly all actives have a fitted effect of over 35% in size. Note: potency is the fitted concentration of half-maximal effect. An outline of the steps: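 PXR-Luc HepG2 reporter cells (CYP3A4-driven luciferase) in 5% charcoal-stripped FBS medium, plated 5 h before compound addition, then treated 24 h at 37C. Luciferase read by ONE-Glo luminescence after 30 min at room temperature.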
Nuclear receptor subfamily 1 group I member 2 (Homo sapiens), sequence (O75469 whole entry, looked up): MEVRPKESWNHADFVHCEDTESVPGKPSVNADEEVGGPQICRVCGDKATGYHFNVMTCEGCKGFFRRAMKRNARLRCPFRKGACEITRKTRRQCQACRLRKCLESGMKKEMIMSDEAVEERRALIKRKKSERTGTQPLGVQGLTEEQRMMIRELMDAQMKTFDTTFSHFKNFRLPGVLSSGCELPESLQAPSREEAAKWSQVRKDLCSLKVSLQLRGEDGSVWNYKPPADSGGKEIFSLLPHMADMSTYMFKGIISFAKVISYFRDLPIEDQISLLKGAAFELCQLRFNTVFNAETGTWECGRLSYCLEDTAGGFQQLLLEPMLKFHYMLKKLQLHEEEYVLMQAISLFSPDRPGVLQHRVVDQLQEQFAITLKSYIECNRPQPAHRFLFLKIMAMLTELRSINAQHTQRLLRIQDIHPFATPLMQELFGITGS

Assay [5] deals with Acetylcholinesterase (Homo sapiens) (UniProt P22303). As to the kind of experiment: Acetylcholinesterase (AChE) small molecule antagonists: colormetric cell-based qHTS assay (AID 1347395; calls by dose curve; note: nearly all actives have a fitted effect of over 30% in size; note: potency is the fitted concentration of half-maximal effect). An outline of the steps:
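Endogenous AChE of human neuroblastoma SH-SY5Y cells was measured with an Ellman-type DTNB/acetylthiocholine mix. Compound pretreatment lasted 30 min at 37 C; substrate reaction ran 90 min at 37 C.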

Assay [6] has the same target. As to the kind of experiment: Acetylcholinesterase (AChE) small molecule antagonists: enzyme-based qHTS assay (AID 1347397; calls by dose curve; note: nearly all actives have a fitted effect of over 55% in size; note: potency is the fitted concentration of half-maximal effect). To be noted: Potency: AChE enzyme activity inhibition. An outline of the steps:
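Recombinant human AChE, dispensed at 50 mU/mL, was preincubated with Tox21 10K compounds or DMSO vehicle for 30 min at room temperature. DTNB plus acetylthiocholine was then added, and thiocholine was measured colorimetrically after a further 10 min.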

Assay [7] has the same target. As to the kind of experiment: Acetylcholinesterase (AChE) small molecule antagonists: fluorescence cell-based qHTS assay (AID 1347398; calls by dose curve; note: nearly all actives have a fitted effect of over 50% in size; note: potency is the fitted concentration of half-maximal effect). To be noted: Potency: AChE activity. In outline: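 Human SH-SY5Y cells were plated overnight at 37 C, exposed to compound for 30 min at 37 C, 5% CO2, then given acetylthiocholine plus Thiolite Green for 40 min at room temperature; thiocholine fluorescence (Ex/Em 490/520 nm) reports endogenous AChE activity.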

The target is the same in assay [8]. As to the kind of experiment: Acetylcholinesterase (AChE) small molecule antagonists: enzyme-based qHTS assay with human liver microsomes (AID 1347399; calls by dose curve; note: nearly all actives have a fitted effect of over 60% in size). The settings on record: Potency: qHTS inhibition. In outline: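 Recombinant human AChE (50 mU/mL in the enzyme mix) and human liver microsomes (0.25 mg/mL final) were preincubated with compound and NADPH (0.25 mg/mL final) for 30 min at 37 C. Acetylthiocholine/DTNB was then added; thiocholine was read colorimetrically after 10 min at room temperature.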

Assay [9] deals with Cytochrome P450 2D6 (Homo sapiens) (UniProt P10635). Kind of assay: Cytochrome P450 Family 2 Subfamily D Member 6 (CYP2D6) small molecule antagonists: luciferase reporter qHTS assay (AID 1671196). Note: nearly all actives have a fitted effect of over 50% in size. Note: potency is the fitted concentration of half-maximal effect. In outline: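 Cell-free P450-Glo system: CYP2D6 with proluciferin substrate was pre-incubated with compound for 10 min, then reacted with NADPH regeneration for 1 h at room temperature. Luciferin product was detected after 20 min, and data were reported as relative luminescence units.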
Cytochrome P450 2D6 (Homo sapiens), sequence (P10635 whole entry, looked up): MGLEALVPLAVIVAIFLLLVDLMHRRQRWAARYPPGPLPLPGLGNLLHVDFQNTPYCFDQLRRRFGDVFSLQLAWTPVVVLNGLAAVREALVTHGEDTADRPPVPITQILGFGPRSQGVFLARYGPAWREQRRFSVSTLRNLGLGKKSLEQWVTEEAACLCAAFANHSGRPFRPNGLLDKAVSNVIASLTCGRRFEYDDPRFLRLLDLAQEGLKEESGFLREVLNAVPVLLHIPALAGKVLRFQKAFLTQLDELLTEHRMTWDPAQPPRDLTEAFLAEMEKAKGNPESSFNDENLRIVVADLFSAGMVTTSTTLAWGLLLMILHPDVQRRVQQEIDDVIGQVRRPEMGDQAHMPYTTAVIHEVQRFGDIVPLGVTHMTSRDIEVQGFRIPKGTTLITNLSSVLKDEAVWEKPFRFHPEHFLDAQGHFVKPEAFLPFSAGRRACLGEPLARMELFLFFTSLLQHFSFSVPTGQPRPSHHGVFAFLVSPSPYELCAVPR

In assay [10] the target is Cytochrome P450 2C19 (Homo sapiens) (UniProt P33261). Kind of assay: Cytochrome P450 Family 2 Subfamily C Member 19 (CYP2C19) small molecule antagonists: luciferase reporter qHTS assay (AID 1671197). Note: nearly all actives have a fitted effect of over 65% in size. Note: potency is the fitted concentration of half-maximal effect. In outline:
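P450-Glo CYP2C19 system: enzyme-substrate mix with compound 10 min at room temperature, then NADPH regeneration solution, 1 h at 37C. Proluciferin-to-luciferin conversion detected by luminescence after 20 min with detection reagent; ketoconazole as positive control.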
In general terms: A reporter such as luciferase makes a cellular process visible.

Assay [11] concerns the target Cytochrome P450 2C9 (Homo sapiens) (UniProt P11712). As to the kind of experiment: Cytochrome P450 Family 2 Subfamily C Member 9 (CYP2C9) small molecule antagonists: luciferase reporter qHTS assay (AID 1671198). Note: nearly all actives have a fitted effect of over 50% in size. Note: potency is the fitted concentration of half-maximal effect. In outline:
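CYP2C9 activity was measured with a P450-Glo proluciferin substrate. Enzyme–substrate mix was held with compound for 10 min at room temperature, then NADPH regeneration solution was added for 1 h at 37C. Luciferin product was read as luminescence.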

Assay [12] deals with Cytochrome P450 1A2 (Homo sapiens) (UniProt P05177). As to the kind of experiment: Cytochrome P450 Family 1 Subfamily A Member 2 (CYP1A2) small molecule antagonists: luciferase reporter qHTS assay (AID 1671199). Note: nearly all actives have a fitted effect of over 50% in size. Note: potency is the fitted concentration of half-maximal effect. In outline:
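P450-Glo CYP1A2 enzyme–proluciferin substrate mix with compound 10 min at room temperature, then NADPH regeneration 1 h at room temperature. Luciferin detection reagent added, luminescence read after 20 min; furafylline positive control.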

The target in assay [13] is Voltage-gated inwardly rectifying potassium channel KCNH2 (Homo sapiens) (UniProt Q12809). Kind of assay: Human Ether-a-go-go-Related Gene (hERG) channel small molecule antagonists: fluorescence cell-based qHTS assay (AID 1671200). An outline of the steps: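 Quantitative HTS in hERG-U2OS cells: thallium entry through the channel reports activity, read as continuous 480/540 nm fluorescence over 2 min after stimulus addition.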
Voltage-gated inwardly rectifying potassium channel KCNH2 (Homo sapiens), sequence (Q12809 whole entry, looked up): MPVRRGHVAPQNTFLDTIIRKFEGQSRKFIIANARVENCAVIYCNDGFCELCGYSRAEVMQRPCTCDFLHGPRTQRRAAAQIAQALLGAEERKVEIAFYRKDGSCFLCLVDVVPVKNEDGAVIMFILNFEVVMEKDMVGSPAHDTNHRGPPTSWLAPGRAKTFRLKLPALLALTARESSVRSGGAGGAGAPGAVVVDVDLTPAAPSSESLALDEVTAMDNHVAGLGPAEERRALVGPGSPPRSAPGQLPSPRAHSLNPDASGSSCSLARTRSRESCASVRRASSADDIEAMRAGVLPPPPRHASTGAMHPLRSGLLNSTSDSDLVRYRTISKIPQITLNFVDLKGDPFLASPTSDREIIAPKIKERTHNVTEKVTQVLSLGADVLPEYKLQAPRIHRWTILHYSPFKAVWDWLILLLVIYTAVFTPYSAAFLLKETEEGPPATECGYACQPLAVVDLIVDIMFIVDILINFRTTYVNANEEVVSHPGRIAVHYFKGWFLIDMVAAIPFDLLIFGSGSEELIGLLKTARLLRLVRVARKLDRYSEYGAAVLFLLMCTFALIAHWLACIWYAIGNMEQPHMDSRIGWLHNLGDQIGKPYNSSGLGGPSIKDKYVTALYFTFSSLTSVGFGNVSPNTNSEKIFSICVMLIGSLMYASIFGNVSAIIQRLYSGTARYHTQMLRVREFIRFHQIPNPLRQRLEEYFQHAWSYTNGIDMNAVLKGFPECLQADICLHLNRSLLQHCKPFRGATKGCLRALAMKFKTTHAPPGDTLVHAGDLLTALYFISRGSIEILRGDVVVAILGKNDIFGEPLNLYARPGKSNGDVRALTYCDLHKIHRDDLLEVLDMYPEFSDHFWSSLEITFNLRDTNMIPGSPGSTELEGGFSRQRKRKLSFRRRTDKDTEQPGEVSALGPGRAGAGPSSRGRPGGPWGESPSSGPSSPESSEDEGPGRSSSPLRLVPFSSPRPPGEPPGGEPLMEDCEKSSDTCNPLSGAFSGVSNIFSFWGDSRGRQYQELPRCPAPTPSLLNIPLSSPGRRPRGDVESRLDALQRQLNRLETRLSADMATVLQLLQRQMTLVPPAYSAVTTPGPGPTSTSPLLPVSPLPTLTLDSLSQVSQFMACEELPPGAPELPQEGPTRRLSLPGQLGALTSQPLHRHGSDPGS
On the technique in general: The hERG channel carries a current that helps repolarise heart muscle cells.

In assay [14] the target is Cytochrome P450 3A4 (Homo sapiens) (UniProt P08684). Kind of assay: Cytochrome P450 Family 3 Subfamily A Member 4 (CYP3A4) small molecule antagonists: luciferase reporter qHTS assay (AID 1671201). Note: nearly all actives have a fitted effect of over 50% in size. Note: potency is the fitted concentration of half-maximal effect. An outline of the steps:
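Inhibition of CYP3A4 is measured as loss of light: the enzyme converts a proluciferin substrate to luciferin, detected luminescently. Reaction ran 1 h at room temperature with NADPH regeneration after a 10 min compound preincubation.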

The nature of assay [15]: Caspase-3/7 induction in HepG2 cells by small molecules, qHTS assay (AID 1346978). Note: nearly all actives have a fitted effect of over 15% in size. In outline: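 Wild-type HepG2 cells (2,000/well) were settled 5 h at 37 C, 5% CO2, then exposed to compounds in DMSO for 17 h. Caspase-3/7 activity was read by luminescence 30 min after adding Caspase-Glo 3/7 reagent at room temperature.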
Assay [16] in a line: Caspase-3/7 induction in CHO-K1 cells by small molecules, qHTS assay (AID 1346980). Note: nearly all actives have a fitted effect of over 15% in size. An outline of the steps:
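Wild-type cells were seeded at 1,500 per well and settled 5 hr at 37 C, 5% CO2, then exposed to DMSO-dissolved compounds for 17 hr. Caspase-Glo 3/7 reagent was added, and luminescence was read after 30min at room temperature.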

Assay [17] can be described thus: Human pregnane X receptor (PXR) small molecule agonists, qHTS cell viability counter screen (AID 1346977). Note: nearly all actives have a fitted effect of over 50% in size. In outline:
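Measures live-cell protease fluorescence (CellTiter-Fluor) in PXR-Luc HepG2 cells treated 24hr with compounds at 37C. Cells had 5hr to attach before pin transfer of DMSO solutions.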

Assay [18] concerns the target Nuclear receptor subfamily 1 group I member 2 (Rattus norvegicus) (UniProt Q9R1A7). Kind of assay: Rat pregnane X receptor (rPXR) activation by small molecules, qHTS assay (AID 1346983). Note: nearly all actives have a fitted effect of over 20% in size. The settings on record: rPXR luciferase reporter cells, One-Glo luminescence, 24 h; max activation: active compounds read high. In outline:
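Cell-based rPXR luciferase reporter assay, 2,000 cells per well, rested 5hr at 37 C before compound addition in DMSO, then 24 hr at 37 C. One-Glo reagent was added and luminescence read after 30 min at room temperature.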
% is set by controls: 0 for no effect and ±100 for the full control effect.

Thyrotropin-releasing hormone receptor (Homo sapiens), sequence (P34981 whole entry, looked up): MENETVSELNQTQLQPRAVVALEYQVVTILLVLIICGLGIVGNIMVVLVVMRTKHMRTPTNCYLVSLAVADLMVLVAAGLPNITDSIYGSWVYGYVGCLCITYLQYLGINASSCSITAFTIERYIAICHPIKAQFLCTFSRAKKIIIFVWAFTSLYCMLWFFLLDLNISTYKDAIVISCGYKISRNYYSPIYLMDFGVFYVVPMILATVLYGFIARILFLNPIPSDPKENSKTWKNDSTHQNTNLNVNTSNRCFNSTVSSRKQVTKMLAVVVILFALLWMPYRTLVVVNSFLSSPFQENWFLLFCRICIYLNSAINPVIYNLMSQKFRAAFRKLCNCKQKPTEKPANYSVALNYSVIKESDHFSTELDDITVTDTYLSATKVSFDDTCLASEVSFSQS
Cytochrome P450 3A4 (Homo sapiens), sequence (P08684 whole entry, looked up): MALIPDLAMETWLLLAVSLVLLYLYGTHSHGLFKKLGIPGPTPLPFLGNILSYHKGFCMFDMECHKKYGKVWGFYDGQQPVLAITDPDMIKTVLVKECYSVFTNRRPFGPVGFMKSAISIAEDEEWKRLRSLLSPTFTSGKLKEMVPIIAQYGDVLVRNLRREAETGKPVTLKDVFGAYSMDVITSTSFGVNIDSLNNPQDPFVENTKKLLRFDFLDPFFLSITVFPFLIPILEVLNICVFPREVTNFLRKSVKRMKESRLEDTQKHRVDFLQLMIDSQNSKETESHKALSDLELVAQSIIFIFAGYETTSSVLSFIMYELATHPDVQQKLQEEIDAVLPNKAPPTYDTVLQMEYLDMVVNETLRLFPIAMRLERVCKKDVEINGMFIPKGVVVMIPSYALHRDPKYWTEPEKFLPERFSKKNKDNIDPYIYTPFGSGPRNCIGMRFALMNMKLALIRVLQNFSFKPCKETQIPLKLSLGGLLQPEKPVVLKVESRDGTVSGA
Acetylcholinesterase (Homo sapiens), sequence (P22303 whole entry, looked up): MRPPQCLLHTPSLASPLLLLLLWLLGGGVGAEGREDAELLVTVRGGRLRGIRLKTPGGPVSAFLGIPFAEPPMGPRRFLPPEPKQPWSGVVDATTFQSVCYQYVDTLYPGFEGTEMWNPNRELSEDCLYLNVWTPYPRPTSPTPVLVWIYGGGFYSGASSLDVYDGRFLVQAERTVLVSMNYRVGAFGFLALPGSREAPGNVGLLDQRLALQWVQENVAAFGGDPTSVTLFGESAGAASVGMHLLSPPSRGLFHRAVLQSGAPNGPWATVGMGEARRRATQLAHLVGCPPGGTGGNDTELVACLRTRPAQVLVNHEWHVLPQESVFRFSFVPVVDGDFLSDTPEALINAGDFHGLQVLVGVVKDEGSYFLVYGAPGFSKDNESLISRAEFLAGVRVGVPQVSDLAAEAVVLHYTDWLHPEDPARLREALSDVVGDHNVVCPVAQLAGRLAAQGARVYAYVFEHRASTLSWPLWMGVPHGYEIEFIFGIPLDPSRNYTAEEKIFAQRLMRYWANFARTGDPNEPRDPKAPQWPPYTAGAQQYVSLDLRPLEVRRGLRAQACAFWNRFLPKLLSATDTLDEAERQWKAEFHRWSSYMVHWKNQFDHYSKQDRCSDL
Cytochrome P450 1A2 (Homo sapiens), sequence (P05177 whole entry, looked up): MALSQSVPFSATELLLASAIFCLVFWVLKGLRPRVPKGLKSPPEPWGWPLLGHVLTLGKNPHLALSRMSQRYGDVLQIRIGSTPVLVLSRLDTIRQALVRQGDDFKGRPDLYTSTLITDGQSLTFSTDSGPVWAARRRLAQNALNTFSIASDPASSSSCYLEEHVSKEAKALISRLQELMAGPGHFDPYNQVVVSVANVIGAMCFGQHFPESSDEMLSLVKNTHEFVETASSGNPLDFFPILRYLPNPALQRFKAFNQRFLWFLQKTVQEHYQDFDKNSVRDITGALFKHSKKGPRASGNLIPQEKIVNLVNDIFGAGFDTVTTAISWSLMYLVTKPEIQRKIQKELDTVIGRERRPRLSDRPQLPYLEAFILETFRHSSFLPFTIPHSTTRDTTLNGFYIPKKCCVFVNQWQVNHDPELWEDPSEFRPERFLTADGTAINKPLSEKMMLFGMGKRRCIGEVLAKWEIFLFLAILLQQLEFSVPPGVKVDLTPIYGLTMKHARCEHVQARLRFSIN
Cytochrome P450 2C19 (Homo sapiens), sequence (P33261 whole entry, looked up): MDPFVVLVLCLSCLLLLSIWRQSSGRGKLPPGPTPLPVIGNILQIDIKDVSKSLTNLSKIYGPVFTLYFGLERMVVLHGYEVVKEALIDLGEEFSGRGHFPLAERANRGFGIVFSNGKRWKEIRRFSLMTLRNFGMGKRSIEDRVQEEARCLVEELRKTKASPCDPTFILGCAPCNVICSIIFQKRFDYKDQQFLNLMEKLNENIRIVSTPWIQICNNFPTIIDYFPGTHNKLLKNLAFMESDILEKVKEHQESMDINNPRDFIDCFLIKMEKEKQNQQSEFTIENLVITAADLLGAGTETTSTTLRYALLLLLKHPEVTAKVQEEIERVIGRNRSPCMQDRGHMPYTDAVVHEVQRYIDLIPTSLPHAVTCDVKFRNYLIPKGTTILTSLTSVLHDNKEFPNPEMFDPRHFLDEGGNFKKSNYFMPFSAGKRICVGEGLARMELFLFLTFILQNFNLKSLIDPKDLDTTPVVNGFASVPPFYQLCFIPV

In the case of `CC1CC(CC2CCC(N)C(C)C2)CCC1N` (stereo not given), the Potency entry in assay [1], in assay [2], in [3], in assay [4], in [5] and in assay [6] was “inactive” throughout. Further, the Potency result in [7], in assay [8], in assay [10], in assay [11] and in assay [13] was “inactive” each time. Besides, the Potency was 12.8 µM (active) in assay [9], 32.2 µM (active) in [12] and 2.87 µM (active) in [14].
For `CS/C(C)=N/OC(=O)N(C)SN(C)C(=O)O/N=C(\C)SC`, the Potency result in assay [1], in assay [15], in assay [3] and in assay [14] was “inactive” in each case. The Potency in assay [5] was 1.42 µM (active); in assay [6], 5.03 µM (active); in assay [7], 0.71 µM (active); in assay [10] it was 71 µM (active); in assay [11], 79.6 µM (active).
Regarding `CCCCN(N=O)C(=N)N[N+](=O)[O-]`, the Potency result in [1], in assay [15], in assay [16], in [4], in assay [5] and in assay [6] was “inactive” each time. Besides, the Potency result in assay [7], in [8], in [10], in assay [11] and in assay [13] was “inactive” throughout. Further, the values for the Potency in assay [2] and in assay [12] were 62.4 µM (active) and 40.8 µM (active), respectively.
For `N#CCC#N`, the Potency result in [1], in assay [15], in [16], in assay [5], in assay [6] and in [7] was “inactive” throughout. Besides, the Potency result in assay [8], in [10], in assay [12] and in assay [13] was “inactive” each time. Also, the Potency is 30.6 µM (active) in assay [2] and 63.3 µM (active) in assay [11].
Consider `CC/C(=N\OC/C=C/Cl)C1=C(O)CC(C2CCOCC2)CC1=O` (stereo not given), for which the Potency entry in assay [17], in assay [15], in assay [2], in assay [16], in assay [3] and in assay [4] was “inactive” throughout. The Potency entry in assay [5], in assay [6], in assay [7], in [8], in assay [9] and in [13] was “inactive” each time. Further, the Potency in assay [10] was 70.9 µM (active); in assay [11], 31.7 µM (active); in [14], 31.7 µM (active).
In the case of `Clc1cc(C(Cl)(Cl)Cl)cnc1Cl`, the Potency entry in assay [1], in [16], in assay [5], in [6], in assay [7] and in assay [8] was “inactive” each time. Besides, the Potency result in [9] and in [13] was “inactive” each time. The results for the Potency in assay [4], in assay [12] and in assay [14] were 54.5 µM (active), 7.96 µM (active) and 8.94 µM (active), respectively.
For the molecule `O=[N+]([O-])c1cc(C(F)(F)F)cc([N+](=O)[O-])c1Cl`, the Potency result in assay [1], in [15], in assay [5], in assay [6], in [7] and in assay [8] was “inactive” each time. For the same molecule, the Potency entry in assay [13] and in assay [14] was “inactive” each time. Also, the Potency in [3] was 61.4 µM (active); in [9] it was 17.9 µM (active); in assay [10], 40.1 µM (active); in assay [11], 17.9 µM (active).
On to `CN1C(=O)C(O)N=C(c2ccccc2)c2cc(Cl)ccc21` (stereo not given), for which the Potency entry in assay [17], in assay [15], in assay [2], in assay [16], in assay [3] and in assay [5] was “inactive” in each case. The Potency entry in [6] and in [7] was “inactive” throughout. In [4], the Potency was 28.3 µM (active). In assay [18], the max activation was -0.547%.
Consider `CC[C@H]1C[C@H]2[C@@H]3CCC4=CC(=O)CC[C@@H]4[C@H]3CC[C@]2(C)[C@H]1O`, for which the Potency entry in [17], in assay [15], in [2], in assay [16], in assay [3] and in [5] was “inactive” each time. Also, the Potency entry in [6], in [7], in [8], in [9], in assay [12] and in [13] was “inactive” throughout. Also, the Potency result in [14] was “inactive”. Moreover, the Potency in [4] was 9.44 µM (active).

For the origin of these results see PubChem BioAssay (Tox21).
